Measured values published in the supplement of paper PMC7411640.
Counter-ions that a name gives are not always drawn.

System: MDA-MB-468
Assay: phospho-S6 immunofluorescence (DAPI-normalised), per-plate z-score; higher = higher phospho-S6 signal (less pathway suppression)
Conditions: 24 h
Description: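 GPCR-targeted compound library (MedChemExpress HY-L006) tested on MDA-MB-468 PTEN-null TNBC cells in 384-well plates at 0.1, 1 or 10 uM, combined with vehicle, GDC0941 450 nM or lapatinib 1 uM, for 24 h. Phospho-S6 (S240/244) immunofluorescence normalised to DAPI and expressed as a per-plate z-score; values are the mean of biological triplicates.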

SMILES | phospho-S6 immunofluorescence (z-score) (co-treatment: GDC0941 450 nM) | phospho-S6 immunofluorescence (z-score) (co-treatment: lapatinib 1 uM) | phospho-S6 immunofluorescence (z-score) (co-treatment: vehicle)
CN1[C@@H]2C[C@@H](OC(=O)[C@H](CO)c3ccccc3)C[C@H]1[C@@H]1O[C@@H]12 [Scopolamine (hydrobromide)] (compound 10 µM) | -1.4 | -0.16 | 0.68
Cc1ccc2c(c1)[C@]13CCCC[C@@H]1[C@H](C2)N(C)CC3 [Dimemorfan (phosphate)] (compound 10 µM) | 0.3 | 0.09 | 0.76
CN1CCC2=C(C1)c1ccccc1Cc1ccccc12 [Setiptiline] (compound 10 µM) | -0.28 | -1.52 | -0.24
C[N+]1(C)CCCC(OC(=O)C(O)(c2ccccc2)c2ccccc2)C1 (centres undefined) [Mepenzolate (Bromide)] (compound 10 µM) | -0.25 | -0.12 | -0.02
CN1CCC(C(=O)c2cccc(NC(=O)c3c(F)cc(F)cc3F)n2)CC1 [Lasmiditan (hydrochloride)] (compound 10 µM) | -2.08 | -3.95 | -0.09
CC(C)(C)NCC(O)c1cc(Cl)c(N)c(Cl)c1 (centres undefined) [Clenbuterol (hydrochloride)] (compound 10 µM) | 1.42 | 1.64 | 0.37
Cc1cccc(C)c1NC1=NCCCS1 [Xylazine (hydrochloride)] (compound 10 µM) | 0.73 | 0.79 | 0.89
CN1C[C@H](C(=O)N[C@]2(C)O[C@@]3(O)[C@@H]4CCCN4C(=O)[C@H](Cc4ccccc4)N3C2=O)C[C@@H]2c3cccc4[nH]cc(c34)C[C@H]21 [Dihydroergotamine (mesylate)] (compound 10 µM) | 1.05 | 0 | 0.86
O=Cc1cn(Cc2ccc(Cl)cc2)c2ccccc12 [Oncrasin-1] (compound 10 µM) | -3.49 | -7.38 | -9.12
CC(C)C[C@H](NC(=O)[C@H](Cc1ccccc1)NC(=O)CNC(=O)[C@@H](C)NC(=O)[C@@H](N)Cc1ccc(O)cc1)C(=O)O [[D-Ala2]leucine-enkephalin] (compound 10 µM) | -0.29 | 0.01 | 1.34
CN1CCC2=C(C1)c1ccccc1Cc1ccccc12 [Setiptiline (maleate)] (compound 10 µM) | -0.68 | -1.28 | -1.11
CSCC[C@H](NC(=O)[C@H](Cc1ccccc1)NC(=O)CNC(=O)CNC(=O)[C@@H](N)Cc1ccc(O)cc1)C(=O)O (compound 10 µM) | -0.41 | -0.12 | -0.05
COc1ccc2c(c1)[C@]13CCCC[C@@H]1[C@H](C2)N(C)CC3 [Dextromethorphan (hydrobromide hydrate)] (compound 10 µM) | -0.24 | -0.31 | 0.42
